The whole screen tested about 330,000 compounds, of which about 980 (0.3%) were called active. The sample as a whole holds a higher share of actives than the screen did. Unmarked numbers belong to inactive results.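 The calls were made as follows: active = percent response vs DMSO below 50%; inconclusive = fewer than 70 events counted for the yeast strain; inactive = the rest.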

The assay is described as follows: RPL19A-GFP expression modulators in yeast, primary screen, cell-based, S. cerevisiae, multiplex flow cytometry, MLPCN (AID 2025).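 Also: median channel GFP fluorescence of the barcoded RPL19A-GFP strain; ratio of sample median GFP to plate DMSO average so 100% = DMSO; lower means less RPL19A-GFP as with rapamycin TOR inhibition.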 The conditions noted are these: S. cerevisiae RPL19A-GFP strain, 3 h, at 10 µM, hits give low values. In general terms: In flow cytometry, cells or beads pass a laser one at a time.
As for `Cc1nc(C)c(C(=O)Nc2cccc(C)c2C)o1`, the percent response vs DMSO was 98.6%.

As for `CCOC(=O)c1c(CN2CCOCC2)n(-c2ccccc2)c2ccc(O)cc12`, the percent response vs DMSO was 14.2% [may fluoresce violet] (active).

Turning to `CC(=O)Nc1ccc(NC(=O)CC2CCCC2)cc1`, the percent response vs DMSO was 42.2% [may fluoresce violet] (active).

With `CCOC(=O)C1CCCCN1Cc1ccc(OC)c(OC)c1OC` (stereo not drawn), the percent response vs DMSO was 94.8%.

On to `CC(C)(C)NC(=O)CN(Cc1cccs1)C(=O)CNS(=O)(=O)c1ccccc1`, for which the percent response vs DMSO was 107%.

For the molecule `Cc1ccc(C)c(OCC(=O)N2CCN(C(=O)c3ccco3)CC2)c1`, the percent response vs DMSO was 110%.

In the case of `O=P(c1cccs1)(c1cccs1)c1cccs1`, the percent response vs DMSO was 98.8%.

Take `Cc1ccccc1S(=O)(=O)N1[C@@H](c2cccc(Cl)c2)C(C(=O)O)=CC[C@H]1c1ccc(Cl)cc1`: the percent response vs DMSO was 99.8%.

Turning to `CCCC(NC(=O)c1ccco1)c1nc2ccccc2[nH]1` (stereo not drawn), the percent response vs DMSO is 104%.

For `COc1cc(CNc2ncn[nH]2)ccc1OCc1ccccc1C`, the percent response vs DMSO was 103%.

For `CCCCNC(=O)CCNC(=O)c1ccc(C(C)(C)C)cc1`, the percent response vs DMSO is 47.4% [may fluoresce violet] (active).

On to `O=C(CCS(=O)(=O)c1ccc2c(c1)NC(=O)CS2)NCc1ccccc1Cl`, for which the percent response vs DMSO is 100%.

Turning to `COc1ccc(CN2CCCC(C(=O)c3ccc(Cl)cc3)C2)cc1Cn1cncn1` (stereo not drawn), the percent response vs DMSO was 105%.

Take `CC(C)c1ccc(C2C(C#N)=C(N)Oc3c2oc(CO)cc3=O)cc1` (stereo not drawn): the percent response vs DMSO is 44% [may fluoresce violet] (active).

As to `Cc1ccc(NC(=S)N(CCCN2CCCC2)Cc2cccn2Cc2ccc(Cl)cc2)cc1`, the percent response vs DMSO was 99.4%.

In the case of `CC(=O)c1c(C)c[nH]c1C`, the percent response vs DMSO was 101%.

Turning to `CC1(C)CC2CC(C)(CN2c2ncnc3ccc(Br)cc23)C1` (stereo not drawn), the percent response vs DMSO was 105%.

Turning to `COc1ccc(S(=O)(=O)NCCc2cc3ccc(C)c(C)c3[nH]c2=O)cc1`, the percent response vs DMSO was 101%.

`N#Cc1ccc(C(=O)Nc2nc(-c3cccs3)c(C(=O)C(F)(F)F)s2)cc1`: the percent response vs DMSO is 97.5%.

With `CC1(C)OC(=O)N2CCc3ccccc3C21C` (stereo not drawn), the percent response vs DMSO is 99%.

As for `Cc1nc2ccccc2c(=O)n1NC(=O)c1ccccc1`, the percent response vs DMSO was 100%.

`CCOC(=O)C1CCCN(C(=O)CSc2nnc3nc(C)cc(C)n23)C1` (stereo not drawn): the percent response vs DMSO is 93.7%.

Turning to `COc1ccc(CN2CCCC(N3CCc4ccccc4C3)C2)c(O)c1` (stereo not drawn), the percent response vs DMSO was 101%.

As to `COc1ccc(NC(=O)CN(C)C(=O)CC2CCCCC2)cc1`, the percent response vs DMSO is 96.3%.

On to `Cc1c(C)n2c(SCC(=O)NC3CCCC3)nnc2[nH]c1=O`, for which the percent response vs DMSO was 88%.

Regarding `O=C(NCc1ccncc1)C1CCN(C(=O)c2cccc(Cl)c2)CC1`, the percent response vs DMSO was 42.1% [may fluoresce violet] (active).

Turning to `COc1ccccc1-n1nnnc1S(=O)(=O)Cc1ccc(Cl)cc1`, the percent response vs DMSO was 102%.

Turning to `O=C(CC(NS(=O)(=O)c1ccc(Cl)cc1)c1ccco1)NC1CCCC1` (stereo not drawn), the percent response vs DMSO was 96.4%.

For `C=CC[C@H](CC(=O)N(CCO)Cc1ccccc1)C(=O)N[C@@H](COC(=O)[C@@H](CC=C)Cc1ccc(F)cc1)Cc1ccccc1`, the percent response vs DMSO is 96%.

Regarding `O=C1CSC(c2cccc(F)c2)N1c1ccc(O)cc1` (stereo not drawn), the percent response vs DMSO is 95.8%.

For `COc1cccc(N=c2oc3c(C)ncc(CO)c3cc2C(N)=O)c1`, the percent response vs DMSO was 95%.

In the case of `O=C(O)c1ccc(COc2c(F)c(F)cc(F)c2F)o1`, the percent response vs DMSO was 97%.

As to `CCCS(=O)(=O)Nc1ccc(-c2cn3c(n2)SCC3)cc1`, the percent response vs DMSO is 40.4% [may fluoresce violet] (active).

In the case of `O=C(CC(n1cncn1)C(Cl)(Cl)Cl)c1ccc([N+](=O)[O-])cc1` (stereo not drawn), the percent response vs DMSO is 104%.

Regarding `COc1ccccc1OCCNc1cc(N2CCOCC2)ccc1[N+](=O)[O-]`, the percent response vs DMSO was 99.1%.

For the molecule `CCNS(=O)(=O)c1ccc(NC(=O)c2cncc(Br)c2)cc1`, the percent response vs DMSO was 96.5%.

For `COc1ccc(CNC(=O)C2CCN(C(=O)c3ccccc3)CC2)cc1`, the percent response vs DMSO was 82.1%.

As for `COc1cccc(NC(=O)NCCN2CCCCC2)c1`, the percent response vs DMSO is 96%.

With `O=C(Cn1ncc2c3ccccc3n(Cc3ccccc3)c2c1=O)NCc1ccccn1`, the percent response vs DMSO was 93.6%.

Consider `O=C(c1ccncc1)c1ccc([N+](=O)[O-])cc1`, for which the percent response vs DMSO was 98.9%.

For the molecule `COc1ccc(CN2CC(C(=O)NCCc3ccc(Cl)cc3)CC2=O)cc1` (stereo not drawn), the percent response vs DMSO is 32.5% [may fluoresce violet] (active).

`Cc1c(C(C)(C)O)[nH]c2ccc(C#N)cc12`: the percent response vs DMSO was 91.7%.

In the case of `O=C(NCc1ccccn1)c1ccc2nc(-c3ccco3)c(-c3ccco3)nc2c1`, the percent response vs DMSO was 99.4%.

On to `COc1ccccc1CN1CCCC(N2CCN(c3ccc(F)cc3)CC2)C1` (stereo not drawn), for which the percent response vs DMSO was 30.8% [may fluoresce violet] (active).

As for `CCCCNC(=O)c1cn(CC)c2cc(N3CCN(C(=O)c4ccco4)CC3)c(F)cc2c1=O`, the percent response vs DMSO is 95.5%.

`Cc1ccccc1-c1cc(C(=O)NCC2CC2)n(CC2CC(c3cccnc3)=NO2)n1` (stereo not drawn): the percent response vs DMSO is 104%.

Take `CCN(CC(=O)NC(=O)NCc1ccccc1)Cc1nc2ccccc2c(=O)[nH]1`: the percent response vs DMSO was 102%.

With `COc1cccc(C2SCC(=O)N2c2cccc(C)c2)c1OC` (stereo not drawn), the percent response vs DMSO is 49.7% [may fluoresce violet] (active).

Consider `CCOc1ccccc1NC(=O)C12CC3CC(C1)CC(c1ccc(C)cc1)(C3)C2`, for which the percent response vs DMSO was 101%.

`CCCCC(CC)CNC(=O)C(=O)C1C(=O)Nc2ccccc21` (stereo not drawn): the percent response vs DMSO was 96.8%.

As for `O=C(COc1ccc2c(c1)CCC2)N1CCN(c2ccc(F)cc2)CC1`, the percent response vs DMSO is 95.3%.

Consider `Cc1ccc(CNC(=O)CCS(=O)(=O)c2ccc3c(c2)CC(C)N3C(=O)C2CC2)o1` (stereo not drawn), for which the percent response vs DMSO was 17.4% [may fluoresce violet] (active).

Regarding `COc1ccc(S(=O)(=O)NC(C)C(=O)NCc2ccncc2)cc1Cl` (stereo not drawn), the percent response vs DMSO is 99.9%.

Take `CN(c1cccc(NC(=O)Nc2ccc(Cl)cc2)c1)S(C)(=O)=O`: the percent response vs DMSO is 102%.

On to `CCc1ccc(OCC2c3cc(OC)c(OC)cc3CCN2C(C)=O)cc1` (stereo not drawn), for which the percent response vs DMSO is 42.9% [may fluoresce violet] (active).

For `Cc1c(NC(=O)Nc2cccc([N+](=O)[O-])c2)c(=O)n(-c2ccccc2)n1C`, the percent response vs DMSO is 102%.

For the molecule `CCOC(=O)N1CCC(N(CCOC)C(=O)Nc2ccc(C)c(C)c2)CC1`, the percent response vs DMSO was 89.6%.

Consider `O=C(Nc1cc2c3c(c1)CC(=O)N3CCC2)c1ccccc1F`, for which the percent response vs DMSO was 43.6% [may fluoresce violet] (active).

Turning to `COc1ccc(C2=Nn3c(nnc3-c3ccccc3OC)SC2)cc1OC1CCCC1`, the percent response vs DMSO was 92.8%.

For the molecule `CCOc1cc(N2CCOCC2)c(OCC)cc1NC(=O)COc1cccc2cccnc12`, the percent response vs DMSO is 38.4% [may fluoresce violet] (active).

As for `CC(=O)Nc1ccccc1C(=O)C(=O)Nc1ccc(F)cc1`, the percent response vs DMSO was 105%.

For the molecule `Nc1c(-c2ccccc2)nnn1Cc1ccccc1`, the percent response vs DMSO was 93.1%.

With `Cc1ccc(C2SCC(=O)N2c2ccccc2)cc1` (stereo not drawn), the percent response vs DMSO is 103%.

As for `CCC(=O)N1c2ccc(S(=O)(=O)CCC(=O)N3CCN(c4ccccc4)CC3)cc2CC1C` (stereo not drawn), the percent response vs DMSO is 105%.

For the molecule `O=C(CN1C(=O)COc2ccc(Cl)cc21)N1CCOCC1`, the percent response vs DMSO was 101%.

For `Cc1cccc(N2CCN(C(=O)CN(C)S(=O)(=O)c3ccc4c(c3)CCC(=O)N4)CC2)c1C`, the percent response vs DMSO is 99.3%.

Take `Cc1cc(NC(=O)CCC(=O)N(CC(=O)NC2CCCC2)c2ccc(F)cc2)no1`: the percent response vs DMSO is 100%.

In the case of `O=c1c2c(nc3nc[nH]n13)CCC2`, the percent response vs DMSO is 19.2% [may fluoresce violet] (active).

For the molecule `CC(C)COP(=O)(c1ccc(N(C)C)cc1)C(Nc1ccccc1)c1cccnc1` (stereo not drawn), the percent response vs DMSO is 100%.

`CCOc1ccc(C(C(=O)NC2CCCC2)N(C(=O)c2snc(C(N)=O)c2N)C2CCCC2)cc1` (stereo not drawn): the percent response vs DMSO is 95.8%.

For `Cc1ccc(SCCSc2ncccn2)cc1`, the percent response vs DMSO is 109%.

For `CCOc1ncccc1C(=O)OCC(=O)NC1CC1`, the percent response vs DMSO is 99.9%.

For `Cc1cc(NC(=O)COc2ccc([N+](=O)[O-])cc2)no1`, the percent response vs DMSO is 105%.

With `COc1ccc([N+](=O)[O-])cc1NCC(=O)c1ccc(C)cc1`, the percent response vs DMSO is 104%.

`Cc1cc(C)cc(N(CC(=O)NC2CCCC2)C(=O)CCC(=O)Nc2nccs2)c1`: the percent response vs DMSO was 103%.

Take `C=CCNC(=O)C12CC3CC(C1)CC(C(=O)NCC=C)(C3)C2`: the percent response vs DMSO was 98.2%.

`CCCN1CCN(C(=O)CCCNC(=O)c2ccc(Cl)cc2)CC1`: the percent response vs DMSO is 98.3%.

In the case of `O=C(Cn1[nH]c(=O)c2ccccc2c1=O)Nc1cccc(-c2nnc3n2CCCCC3)c1`, the percent response vs DMSO was 17.9% [may fluoresce violet] (active).

On to `OCC(O)CN(c1ccccc1)c1ccccc1` (stereo not drawn), for which the percent response vs DMSO was 94.3%.

With `CCOC(=O)C1Nc2ccc(C(F)(F)F)cc2C2C=CCC12` (stereo not drawn), the percent response vs DMSO was 93.3%.

`NNC(=O)C1CC(O)CN1S(=O)(=O)c1ccc(Cl)cc1` (stereo not drawn): the percent response vs DMSO was 101%.

On to `Cc1cccn2c(=O)c3cc(C#N)c(=O)n(CCCN4CCOCC4)c3nc12`, for which the percent response vs DMSO was 37.1% [may fluoresce violet] (active).

In the case of `COc1cccc(CN2CCNC(=O)C2CC(=O)N(C)CCc2ccccn2)c1` (stereo not drawn), the percent response vs DMSO was 102%.

For `COc1ccc(NC(=O)c2cccc(Cl)c2)c[n+]1[O-]`, the percent response vs DMSO was 106%.

For `O=C(COc1ccc(-n2cnnn2)cc1)Nc1ccccc1Cl`, the percent response vs DMSO was 33.1% [may fluoresce violet] (active).

As to `COc1ccc(N(CCC#N)S(=O)(=O)c2ccc(Cl)cc2)cc1`, the percent response vs DMSO was 99.2%.

On to `CCc1ccc(-c2cc(C)no2)cc1S(=O)(=O)NCCc1ccc(S(N)(=O)=O)cc1`, for which the percent response vs DMSO was 33.8% [may fluoresce violet] (active).

As to `O=C(COC(=O)CNC(=O)C1CCCCC1)Nc1cccc(F)c1`, the percent response vs DMSO was 100%.

(Values after PubChem BioAssay AID2025 (NMMLSC, 2009).)
